{"source": "the supplement of paper PMC10037445", "key": {"RAW-Dual [1]": {"system": "RAW-Dual", "assay": "NF-kB SEAP reporter activity, fold change vs agonist alone; cytotoxicity flag (confluency mask): not cytotoxic; higher = enhanced NF-kB activity", "method_in_brief": "(§1)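 After 50 nL of library stock was delivered by pin tool to RAW-Dual macrophages (50,000 cells/well, DMEM, 384-well plates), a PRR agonist was added 1 h later and the plates were kept at 37 °C, 5% CO2. Twenty hours later, IRF was read from supernatant by QuantiLuc luminescence and NF-κB by QuantiBlue absorbance at 620 nm. Reporter activity is stated as fold change over agonist-alone wells. Wells with IncuCyte confluency under 70% of agonist controls in both mask sets were counted as cytotoxic.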"}, "RAW-Dual [2]": {"system": "RAW-Dual", "assay": "NF-kB SEAP reporter activity, fold change vs agonist alone; higher = enhanced NF-kB activity", "method_in_brief": "as §1"}, "RAW-Dual [3]": {"system": "RAW-Dual", "assay": "NF-kB SEAP reporter activity, fold change vs agonist alone; cytotoxicity flag (confluency mask): cytotoxic (confluency <70% of control); higher = enhanced NF-kB activity", "method_in_brief": "as §1"}, "[4]": {"details": "agonist: ODN 1826 (TLR9) 0.5 ug/mL"}, "[5]": {"details": "agonist: Pam2CSK4 (TLR2/6) 0.1 ug/mL"}, "[6]": {"details": "agonist: Pam3CSK4 (TLR2/1) 0.1 ug/mL"}, "[7]": {"details": "library stock concentration (final ~1000-fold dilution): 10 mM, cytotoxicity flag (confluency mask): not cytotoxic, agonist: Imiquimod (TLR7) […]"}, "[8]": {"details": "library stock concentration (final ~1000-fold dilution): 10 mM, cytotoxicity flag (confluency mask): not cytotoxic, agonist: MPLA (TLR4) […]"}, "[9]": {"details": "library stock concentration (final ~1000-fold dilution): 2 mM, cytotoxicity flag (confluency mask): not cytotoxic, agonist: Imiquimod (TLR7) […]"}, "[10]": {"details": "library stock concentration (final ~1000-fold dilution): 2 mM, cytotoxicity flag (confluency mask): not cytotoxic, agonist: MPLA (TLR4) […]"}}, "note": "In all, about 2,900 compounds were measured (“NF-kB SEAP reporter activity, fold change vs agonist alone”: median about 0.99, highest 2% from about 2.6 on). The sample as a whole holds a higher share of the highest values than the screen did."}
{"smiles": "CC1(C)OC(=O)C=CC2(C)C1CC(=O)C1(C)C2CCC2(C)C(c3ccoc3)OC(=O)C3OC321", "note": "(stereo unspecified) (library stock concentration (final ~1000-fold dilution): 10 mM)", "values": [{"measurement": "NF-kB SEAP reporter activity", "setting": "RAW-Dual [1]; agonist: LPS (TLR4) 0.1 ug/mL", "result": 1.04}, {"measurement": "NF-kB SEAP reporter activity", "setting": "RAW-Dual [1]; [4]", "result": 0.875}, {"measurement": "NF-kB SEAP reporter activity", "setting": "RAW-Dual [1]; [5]", "result": 1.02}, {"measurement": "NF-kB SEAP reporter activity", "setting": "RAW-Dual [1]; [6]", "result": 1.08}]}
{"smiles": "c1cncc(-c2c[nH]nn2)c1", "values": [{"measurement": "NF-kB SEAP reporter activity", "setting": "RAW-Dual [2]; [7]", "result": 0.995}, {"measurement": "NF-kB SEAP reporter activity", "setting": "RAW-Dual [2]; [8]", "result": 0.972}]}
{"smiles": "c1cncc(-c2c[nH]nn2)c1", "note": "(library stock concentration (final ~1000-fold dilution): 10 mM)", "values": [{"measurement": "NF-kB SEAP reporter activity", "setting": "RAW-Dual [1]; agonist: LPS (TLR4) 0.1 ug/mL", "result": 1.17}, {"measurement": "NF-kB SEAP reporter activity", "setting": "RAW-Dual [1]; [4]", "result": 0.863}, {"measurement": "NF-kB SEAP reporter activity", "setting": "RAW-Dual [1]; [5]", "result": 1.02}, {"measurement": "NF-kB SEAP reporter activity", "setting": "RAW-Dual [1]; [6]", "result": 1.05}]}
{"smiles": "CCCC1CC(C(=O)NC(C(C)Cl)C2OC(SC)C(O)C(O)C2O)N(C)C1.Cl", "note": "(stereo unspecified) (library stock concentration (final ~1000-fold dilution): 10 mM)", "values": [{"measurement": "NF-kB SEAP reporter activity", "setting": "RAW-Dual [1]; agonist: LPS (TLR4) 0.1 ug/mL", "result": 1.11}, {"measurement": "NF-kB SEAP reporter activity", "setting": "RAW-Dual [1]; [4]", "result": 1.04}, {"measurement": "NF-kB SEAP reporter activity", "setting": "RAW-Dual [1]; [5]", "result": 1.06}, {"measurement": "NF-kB SEAP reporter activity", "setting": "RAW-Dual [1]; [6]", "result": 1.08}]}
{"smiles": "CCCC1CC(C(=O)NC(C(C)Cl)C2OC(SC)C(O)C(O)C2O)N(C)C1.Cl", "note": "(stereo unspecified)", "values": [{"measurement": "NF-kB SEAP reporter activity", "setting": "RAW-Dual [2]; [7]", "result": 0.95}, {"measurement": "NF-kB SEAP reporter activity", "setting": "RAW-Dual [2]; [8]", "result": 1.06}]}
{"smiles": "CCCCCCCCCCCCCCCCCC[N+](C)(C)C", "values": [{"measurement": "NF-kB SEAP reporter activity", "setting": "RAW-Dual [2]; library stock concentration (final ~1000-fold dilution): 10 mM, cytotoxicity flag (confluency mask): cytotoxic (confluency <70% of control), agonist: MPLA (TLR4) […]", "result": 1.75}]}
{"smiles": "CCCCCCCCCCCCCCCCCC[N+](C)(C)C", "note": "(library stock concentration (final ~1000-fold dilution): 10 mM)", "values": [{"measurement": "NF-kB SEAP reporter activity", "setting": "RAW-Dual [3]; agonist: LPS (TLR4) 0.1 ug/mL", "result": 0.996}, {"measurement": "NF-kB SEAP reporter activity", "setting": "RAW-Dual [3]; [4]", "result": 1.37}, {"measurement": "NF-kB SEAP reporter activity", "setting": "RAW-Dual [3]; [5]", "result": 0.699}, {"measurement": "NF-kB SEAP reporter activity", "setting": "RAW-Dual [3]; [6]", "result": 0.534}]}
{"smiles": "c1ccc(-c2n[nH]cc2-c2ccnc3ccccc23)nc1", "note": "(library stock concentration (final ~1000-fold dilution): 2 mM)", "values": [{"measurement": "NF-kB SEAP reporter activity", "setting": "RAW-Dual [1]; agonist: LPS (TLR4) 0.1 ug/mL", "result": 2.19}, {"measurement": "NF-kB SEAP reporter activity", "setting": "RAW-Dual [1]; [4]", "result": 1.01}, {"measurement": "NF-kB SEAP reporter activity", "setting": "RAW-Dual [1]; [5]", "result": 0.992}, {"measurement": "NF-kB SEAP reporter activity", "setting": "RAW-Dual [1]; [6]", "result": 0.919}]}
{"smiles": "c1ccc(-c2n[nH]cc2-c2ccnc3ccccc23)nc1", "values": [{"measurement": "NF-kB SEAP reporter activity", "setting": "RAW-Dual [2]; [9]", "result": 0.961}, {"measurement": "NF-kB SEAP reporter activity", "setting": "RAW-Dual [2]; [10]", "result": 1.15}]}
{"smiles": "Cc1cccc(-c2nn3c(c2-c2ccnc4ccc(C(N)=O)cc24)CCC3)n1", "note": "(library stock concentration (final ~1000-fold dilution): 10 mM)", "values": [{"measurement": "NF-kB SEAP reporter activity", "setting": "RAW-Dual [1]; agonist: LPS (TLR4) 0.1 ug/mL", "result": 1.59}, {"measurement": "NF-kB SEAP reporter activity", "setting": "RAW-Dual [1]; [4]", "result": 1.03}, {"measurement": "NF-kB SEAP reporter activity", "setting": "RAW-Dual [1]; [5]", "result": 1.05}, {"measurement": "NF-kB SEAP reporter activity", "setting": "RAW-Dual [1]; [6]", "result": 1.21}]}
{"smiles": "c1ccc(-c2nn3c(c2-c2ccnc4cc(OCCN5CCOCC5)ccc24)CCC3)nc1", "note": "(library stock concentration (final ~1000-fold dilution): 2 mM)", "values": [{"measurement": "NF-kB SEAP reporter activity", "setting": "RAW-Dual [1]; agonist: LPS (TLR4) 0.1 ug/mL", "result": 2.87}, {"measurement": "NF-kB SEAP reporter activity", "setting": "RAW-Dual [1]; [4]", "result": 1.07}, {"measurement": "NF-kB SEAP reporter activity", "setting": "RAW-Dual [1]; [5]", "result": 1.05}, {"measurement": "NF-kB SEAP reporter activity", "setting": "RAW-Dual [1]; [6]", "result": 1.01}]}
{"smiles": "c1ccc(-c2nn3c(c2-c2ccnc4cc(OCCN5CCOCC5)ccc24)CCC3)nc1", "values": [{"measurement": "NF-kB SEAP reporter activity", "setting": "RAW-Dual [2]; [9]", "result": 0.793}, {"measurement": "NF-kB SEAP reporter activity", "setting": "RAW-Dual [2]; [10]", "result": 1.27}]}
{"smiles": "Cc1cccc(-c2nn3c(c2-c2ccnc4ccc(C(N)=O)cc24)CCC3)n1", "values": [{"measurement": "NF-kB SEAP reporter activity", "setting": "RAW-Dual [2]; [7]", "result": 1.13}, {"measurement": "NF-kB SEAP reporter activity", "setting": "RAW-Dual [2]; [8]", "result": 1.48}]}
{"smiles": "Cc1cc(C)cc(Oc2ccc(CNC(=O)C(C)N)cc2C)c1", "note": "(stereo unspecified) (library stock concentration (final ~1000-fold dilution): 10 mM)", "values": [{"measurement": "NF-kB SEAP reporter activity", "setting": "RAW-Dual [1]; agonist: LPS (TLR4) 0.1 ug/mL", "result": 1.3}, {"measurement": "NF-kB SEAP reporter activity", "setting": "RAW-Dual [1]; [4]", "result": 0.9}, {"measurement": "NF-kB SEAP reporter activity", "setting": "RAW-Dual [1]; [5]", "result": 0.484}, {"measurement": "NF-kB SEAP reporter activity", "setting": "RAW-Dual [1]; [6]", "result": 0.732}]}
{"smiles": "Cc1cc(C)cc(Oc2ccc(CNC(=O)C(C)N)cc2C)c1", "note": "(stereo unspecified)", "values": [{"measurement": "NF-kB SEAP reporter activity", "setting": "RAW-Dual [2]; [7]", "result": 1.24}, {"measurement": "NF-kB SEAP reporter activity", "setting": "RAW-Dual [2]; [8]", "result": 1.3}]}
{"smiles": "CC(C)=CCC/C(C)=C/CC/C(C)=C/CC/C=C(\\C)CC/C=C(\\C)CCC=C(C)C", "values": [{"measurement": "NF-kB SEAP reporter activity", "setting": "RAW-Dual [2]; [7]", "result": 0.926}, {"measurement": "NF-kB SEAP reporter activity", "setting": "RAW-Dual [2]; [8]", "result": 1.01}]}
{"smiles": "CC(C)=CCC/C(C)=C/CC/C(C)=C/CC/C=C(\\C)CC/C=C(\\C)CCC=C(C)C", "note": "(library stock concentration (final ~1000-fold dilution): 10 mM)", "values": [{"measurement": "NF-kB SEAP reporter activity", "setting": "RAW-Dual [1]; agonist: LPS (TLR4) 0.1 ug/mL", "result": 1.34}, {"measurement": "NF-kB SEAP reporter activity", "setting": "RAW-Dual [1]; [4]", "result": 1.09}, {"measurement": "NF-kB SEAP reporter activity", "setting": "RAW-Dual [1]; [5]", "result": 1.14}, {"measurement": "NF-kB SEAP reporter activity", "setting": "RAW-Dual [1]; [6]", "result": 1.12}]}
